Compound activity: PubChem BioAssay, several laboratories
This is a sample that favours compounds with a hit; in the whole collection about 1.1% have one here.
UGM FP inh = inhibitors of M. tuberculosis UDP-galactopyranose mutase; P9WIQ1; purified UGM, fluorescence polarization probe displacement; inhibition, % at 10 µM; 320,000 compounds, 0.06% hits; AID 504406; in the data active = inhibition above about 10%, passing the limit was not always enough; inconclusive = no clear call, values can overlap the other calls
Rv3671c inh = inhibits the M. tuberculosis serine protease Rv3671c. P9WHR9. AID 2606. inhibition, % at 5.96 µM. 320,000 compounds, 0.048% hits; in the data active = inhibition above about 38%;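 note: extracellular domain of Rv3671c used as enzyme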
Target sequence (P9WHR9 whole entry, looked up, the tested form may be a part): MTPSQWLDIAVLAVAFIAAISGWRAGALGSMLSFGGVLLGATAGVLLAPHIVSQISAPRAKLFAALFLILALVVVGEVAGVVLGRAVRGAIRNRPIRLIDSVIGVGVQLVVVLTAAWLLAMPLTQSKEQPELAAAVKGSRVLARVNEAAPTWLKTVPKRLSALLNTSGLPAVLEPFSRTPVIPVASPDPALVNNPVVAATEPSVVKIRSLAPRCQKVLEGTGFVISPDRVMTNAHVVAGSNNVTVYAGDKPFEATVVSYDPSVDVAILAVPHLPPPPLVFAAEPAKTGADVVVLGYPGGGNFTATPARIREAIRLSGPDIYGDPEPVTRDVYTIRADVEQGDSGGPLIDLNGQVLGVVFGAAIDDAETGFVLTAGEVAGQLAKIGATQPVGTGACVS
SSB-PriA inh = inhibitors of Klebsiella pneumoniae PriA binding to SSB C-terminal tail. AlphaScreen SSBct-PriA binding, biotinylated peptide. inhibition, % at 33 µM. 430,000 compounds, 0.6% hits. AID 1272365; in the data active = inhibition mostly above about 37%, no sharp cut-off; inactive = mostly below about 20%
Mtb betalactam = beta-lactam sensitization of Mtb H37Rv; M. tuberculosis H37Rv growth with meropenem, percent inhibition; inhibition, % at 25 µM; 330,000 compounds, 0.27% hits; AID 434955;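 note: growth measured after seven days incubation then overnight dye step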
RecA splice inh = blocks M. tuberculosis RecA intein splicing. 290,000 compounds, 0.75% hits. cell-free RecA intein splicing, fluorescence. AID 2221. inhibition, % (concentration not given with the values); in the data active = inhibition above about 30%; inconclusive = no clear call, values can overlap the other calls
GFP chromo cs = counter-screen: blocks GFP chromophore formation; cell-free GFP chromophore formation, fluorescence; shares compounds with RecA splice inh; 2,100 compounds, 83% hits; AID 434968; EC50, µM
Numbers stand for hits; n = inactive; u = inconclusive; x = not tested or not shown. Unless noted, the rule behind the calls is not given here.

SMILES | UGM FP inh | Rv3671c inh | SSB-PriA inh | Mtb betalactam | RecA splice inh | GFP chromo cs
Cc1nn(-c2ccccc2)c2c1C(c1ccco1)C(C#N)=C(N)O2 (stereo unspecified) | n | n | n | n | 68.1 | 17.8
CC(=O)Oc1c(/C=C(\C#N)C(N)=O)[nH]c2ccccc12 | x | x | n | x | 74 | 0.054
COc1cc2c(cc1OC)-c1c3c(cc4c1[C@@H](C2)N(C)CC4)OCO3 | n | n | n | n | 44 | 21
CCNc1ccccc1CP(=O)(c1ccccc1)c1ccccc1O (stereo unspecified) | n | n | n | n | 32 | 2.2
Cn1c(/N=C/c2c(O)ccc3ccccc23)nc2ccccc21 | n | n | x | u | 72.8 | 9.09
COc1cc(/C=C2\C(=O)N(c3ccc(S(N)(=O)=O)cc3)N=C2C)ccc1OC(=O)c1ccco1 | n | n | n | n | 92.6 | 19.6
O=C1C(Cl)=C(N2CCCCC2)C(=O)C(Cl)=C1c1cnc(N2CCCCC2)s1 | x | x | n | x | 35 | 0.45
CCCCCc1cc(=O)oc2c(C(CCN3CCCC(C)C3)c3ccc(OC)cc3)c(OC)cc(OC)c12 (stereo unspecified) | n | n | n | n | 37.1 | 18.4
COC(=O)c1ccc(-n2c(C)nc3ccccc3c2=O)cc1 | n | n | n | n | n | x
O=C(CCCCl)NC1=NN(c2ccccc2)C(=O)C1 | n | n | n | n | x | x
CCc1ccc(NC(=O)CSc2ccc(-c3sc(C)nc3C)nn2)cc1 | n | n | n | n | 82 | n
COC(=O)c1ccc(C(=O)N2CC(n3cc(COc4ccccc4)nn3)C2)cc1 | x | x | n | x | x | x
CN1C(=O)C(C)(C)COc2ccc(NC(=O)CC(C)(C)C)cc21 | x | x | n | x | x | x
CCOc1cc(C(c2c(C)[nH][nH]c2=O)c2c(C)[nH][nH]c2=O)ccc1O | n | n | n | n | 96 | 1.1
O=C(CCl)N(Cc1cc(=O)[nH]c2ccccc12)c1ccccc1 | n | n | n | n | 68.6 | 11.1
Nc1cccc2c(O)cccc12 | n | n | n | n | 55.9 | 37.1
Cc1ccc(C)c(S(=O)(=O)NN=Cc2ccc(C(=O)O)cc2)c1 | x | x | n | x | x | x
Cc1ccc(S(=O)(=O)N2CCC(S(=O)(=O)Cc3ccco3)CC2)s1 | x | x | n | x | x | x
COc1ccc(CCNc2cc(C)nc3c(-c4ccccc4OC)cnn23)cc1OC | n | n | n | n | n | x
CCOc1ccc([N+](=O)[O-])c(N)c1 | n | n | n | n | n | x
Cc1ccc(C(=O)Nc2nc(-c3ccccn3)cs2)cc1NC(=O)c1ccco1 | x | x | n | x | x | x
O=C(Nc1nc(-c2ccccn2)cs1)C1c2ccccc2Oc2ccccc21 | x | x | n | x | x | x
CC(=NNC(=O)COc1ccc(C)cc1C(C)C)c1cc2ccccc2o1 | x | x | n | x | x | x
Cc1ccccc1C(=O)NNC(=S)NC(=O)COc1ccccc1 | n | n | n | n | 40.3 | 30.8
COCCn1c(=NC(=O)c2ccn(C)n2)sc2cc(Cl)ccc21 | x | x | n | x | x | x
SMILES | UGM FP inh | Rv3671c inh | SSB-PriA inh | Mtb betalactam | RecA splice inh | GFP chromo cs
NC(N)=NN=Cc1ccc(N2CCOCC2)cc1 | x | x | n | x | x | x
COc1cccc(-c2cc(C(=O)NCc3cccnc3)c3c(C)nn(C4CCS(=O)(=O)C4)c3n2)c1 (stereo unspecified) | x | x | n | x | x | x
O=C(Cc1ccccc1Cl)N1CCN(C(=O)c2cnn3ccccc23)CC1 | x | x | n | x | x | x
CCOC(=O)CSc1nnc(NCC(=O)OC(C)C)c(=O)[nH]1 | n | n | n | n | 54.6 | 36.6
Cc1[nH]n(-c2ccccc2)c(=O)c1C(C[N+](=O)[O-])c1ccc(Br)cc1 (stereo unspecified) | n | n | n | n | 77 | 17
COc1ccc(C(CC(=O)c2ccc(C)cc2)C(C#N)C#N)cc1OC (stereo unspecified) | n | n | n | n | 54.4 | 30.4
CN1c2ccccc2C(C)(C)C12C=Nc1c(ccc3ccccc13)O2 (stereo unspecified) | n | n | n | n | 78.9 | 25.1
Fc1ccc(Nc2nc(Nc3cccc(Cl)c3)nc(N3CCOCC3)n2)cc1Cl | x | x | n | x | x | x
CC(=O)Nc1cccc(NC(=O)CSc2ncc(C(=O)Nc3ccccc3)c(=O)n2C)c1 | n | n | n | n | 47 | 40
CN(C)c1ncc(C2=C(Cl)C(=O)C(N3CCCC3)=C(Cl)C2=O)s1 | n | n | n | n | 60 | 4.4
O=C1CSC(=S)N1N=Cc1ccccc1O | x | x | n | x | x | x
CCC1CCCC1=NNC(=O)CCC(=O)Nc1ccccc1Cl (stereo unspecified) | x | x | n | x | x | x
Cn1c(=O)[nH]cc(C(=O)N2CCN(c3ccccn3)CC2)c1=O | x | x | n | x | x | x
O=C(Nc1nc(-c2ccccn2)cs1)c1ccc(-n2cnnn2)cc1 | x | x | n | x | x | x
CC(=NNC(=O)CCC1C(=O)NN=C1C)c1ccc(Cl)cc1 (stereo unspecified) | x | x | n | x | x | x
CCOc1ccccc1N1CCN(C(=O)c2ccc(-c3ccc(OC(C)=O)cc3)cc2)CC1 | n | n | n | n | 31.2 | n
COc1ccc(OC(=O)C(C)N2C(=O)c3ccccc3C2=O)cc1 (stereo unspecified) | n | n | n | n | x | x
Cc1cc(O)c(C(C)C)cc1N=Cc1ccccc1O | n | n | n | n | 51 | 15
Cc1[nH]nc2c1C1(CCC(c3ccccc3)CC1)C(C#N)=C(N)O2 (stereo unspecified) | n | n | n | n | 77.0 | 25.3
O=S(=O)(Cc1ccco1)[C@H]1CCN(S(=O)(=O)c2ccccc2Br)C1 | x | x | n | x | x | x
CCOc1ccc(C2C(C#N)=C(N)Oc3nc[nH]c(=O)c32)cc1 (stereo unspecified) | n | n | n | n | n | x
Cc1cc(=O)[nH]c(-n2nc(-c3cccs3)cc2NC(=O)COc2ccc(Cl)cc2)n1 | x | x | n | x | x | x
COC(=O)C(=Nc1ccccc1)C(C(=O)C(=O)N(C)c1ccccc1)=C(O)c1ccccc1 | x | x | n | x | x | x
COCCN(C(=O)CCC(=O)Nc1cc(C)on1)C(C(=O)NC1CCCC1)c1ccccc1C (stereo unspecified) | n | n | n | n | n | x
COc1ccc2c(c1)C(=O)N(c1ccccc1OC)C(=O)C2 | n | n | n | n | n | x
SMILES | UGM FP inh | Rv3671c inh | SSB-PriA inh | Mtb betalactam | RecA splice inh | GFP chromo cs
CON=CCC(=O)c1cnc(-c2ccccc2)s1 | x | x | n | x | x | x
c1ccc(-c2cnnc(-c3ccccn3)n2)cc1 | n | n | n | n | n | x
CC(=O)Nc1ccc(NC(=O)CSc2ncc(C(=O)Nc3ccc(F)cc3)c(=O)n2C)cc1 | n | n | n | n | 32 | n
CC(=O)N1CCC2(CC1)C(C#N)=C(N)Oc1n[nH]c(C)c12 | n | n | n | u | 78.6 | 14.9
NC(=NOC(=O)CCC1CCCC1)c1ccccc1 | x | x | n | x | x | x
O=C1C=C(NCCN2CCOCC2)C(=O)c2cnccc21 | n | n | x | n | 96 | 1
O=C1C(Nc2ccc(O)cc2)=C/C(=N/S(=O)(=O)c2cccs2)c2ccccc21 | x | x | x | x | 96.5 | 0.192
